Hit rate of the full screen: of about 2,500 compounds, about 1,100 (44%) were called active. The set was probably picked from earlier hits. The list shows a part of the results. Unmarked numbers belong to inactive results.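 How the source made its calls: active means inhibition above 50% at 4 µM in the single-point screen; inactive means inhibition of 50% or less.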

The nature of this experiment: TNF-a-driven NF-kB reporter inhibitors, primary screen, selectivity assay for NOD1/NOD2 signaling inhibitor project, cell-based, HEK293T NF-kB-Luc, luminescence (AID 1852). To be noted: TNF-a induced, 14 h, at 4 µM, stronger effect = higher value.
On to `COCCN(CC(=O)NC1CCCCC1)C(=O)/C=C/C(=O)c1ccc(OC)cc1O`, for which the inhibition is 22.3%.
Turning to `Cc1csc2ncnc(NC3CCN(Cc4ccccc4)CC3)c12`, the inhibition was 32.1%.
With `Cc1ccc(C(=O)N2CCN(c3ccc(F)cc3)CC2)cc1S(=O)(=O)N1CCCCC1` the figure was 43.8%; with `C/C(=N\NC(=O)c1cc(Cl)ccc1O)c1ccc(Br)s1`, 48%; with `O=C(O)c1cccc(N/N=C/c2cccc3ccccc23)c1`, 54.1% (active).
As to `COc1ccc(-c2nn(-c3ccccc3)cc2/C=N/NC(=O)c2ccc(Br)o2)cc1`, the inhibition is 94.1% (active).
Take `CC1=CCCC(C)(C)C1/C=C/C(C)=N/NC(=O)c1ccncc1` (stereo unspecified): the inhibition was 59.7% (active).
In the case of `N#Cc1ccsc1NC(=O)c1cccc([N+](=O)[O-])c1` it was 20.9%; in that of `COCCn1c(C)cc(C(=O)COc2ccc(C)nc2[N+](=O)[O-])c1C`, 79.2% (active).
With `O=C(NCc1cccs1)c1nc2c(nnn2Cc2ccccc2Cl)c(=O)[nH]1`, the inhibition is 98.2% (active).
On to `O=[N+]([O-])c1ccc(NC(=S)NCc2ccc(F)cc2)cc1`, for which the inhibition is 22.1%.
For the compound `CS(=O)(=O)c1ccc(C(=O)OCc2nnc(-c3ccccc3)o2)cc1[N+](=O)[O-]`, the inhibition is 38.9%.
As to `COc1ccc(-n2c(C)c(C(C)=O)c3cc(OC(C)=O)ccc32)cc1`, the inhibition is 94.8% (active).
Consider `O=C(Nc1cccc(NC(=O)c2ccc(-c3cccc(Br)c3)o2)c1)c1ccco1`, for which the inhibition was -15.4%.
Turning to `CC1=C(/C=C/C(C)=N\NC(=O)c2ccncc2)C(C)(C)CCC1`, the inhibition is 3.5%.
Take `Cc1nnc(Sc2nc3ccccc3o2)c2ccccc12`: the inhibition is 45.3%.
As to `Cc1cccc(NC(=O)c2cccc(NS(=O)(=O)c3ccc(Cl)cc3)c2)c1`, the inhibition was 23.1%.
In the case of `CC(C)C(=O)N1CCN(c2ccc(NC(=O)c3ccc4c(c3)OCCO4)cc2Cl)CC1`, the inhibition is 80.5% (active).
As for `Cc1ccc(NC(=O)c2ccccc2NS(=O)(=O)c2ccc(Cl)s2)cc1`, the inhibition was 71.2% (active).
On to `Oc1c(I)cc(I)c2cccnc12`, for which the inhibition is 89% (active).
On to `Cc1[nH]nc2ncc(C(=O)c3ccccc3O)cc12`, for which the inhibition was 67.9% (active).
In the case of `Cc1nc2sc(C(N)=O)c(N)c2c2c1CCCC2` it was 92.8% (active); in that of `Cc1nc(SCCC(=O)O)c2cc(-c3ccccc3)sc2n1`, 48.4%.
Regarding `COc1cc(/C=C/c2ccc3cccc(OC)c3n2)c(OC(C)=O)c([N+](=O)[O-])c1`, the inhibition is 9.5%.
In the case of `CCOC(=O)N=Nc1c2ccccc2c2nc3no[nH]c3nc12` it was 105% (active); in that of `CCCCCCc1cc2cc(S(=O)(=O)c3ccc(F)c(Cl)c3)c(=O)oc2cc1O`, 38.7%; in that of `O=C(CCC(=O)Nc1ccc(Br)cc1)N/N=C/c1ccccc1O`, 49.3%.
With `O=C(CCS(=O)(=O)c1ccccc1)Nc1cccc(-c2nc3ccccc3s2)c1` the figure was 59.9% (active); with `C/C(=N\NC(=O)Cc1ccc(Cl)cc1)c1ccccn1`, 101% (active); with `COc1ccc(C2CC(c3cccs3)=NN2C(=O)CCl)cc1OC` (stereo unspecified), 47.4%.
Consider `NC(=O)c1sc2nc3c(c(-c4ccco4)c2c1N)CCCC3`, for which the inhibition was 83.5% (active).
As to `Cc1c(C)c2ccc(OCC(=O)Nc3ccccn3)c(C)c2oc1=O`, the inhibition was 76.2% (active).
With `O=C(/C=C/c1ccc([N+](=O)[O-])s1)N1CCN(c2ccccc2)CC1` the figure was 10.5%.
As for `O=[N+]([O-])c1cc(Cl)cc(/C=N\Nc2ccccn2)c1O`, the inhibition is 48.8%.
Take `Cc1nc(N2CCC(C)CC2)c2c(C)c(C(=O)Nc3cc(F)ccc3C)sc2n1`: the inhibition was -61.2%.
As for `O=C(CSc1nnc2ccc3ccccc3n12)N1CCOCC1`, the inhibition is -57.3%.
Take `COc1ccccc1[C@@H]1C(c2cccc(C)c2)=NN(c2ccccc2)[C@H]1C(=O)N1CCOC1=O`: the inhibition is -11.7%.
With `COc1ccc(NS(=O)(=O)c2ccc(NC(=O)c3ccc(CN4CCOCC4)cc3)cc2)cc1` the figure was 37.6%.
For the compound `O=C(CCCc1nc(-c2ccc(Cl)cc2)no1)NC1CCCCC1`, the inhibition was 28.3%.
For `Cc1c(CCC(=O)O)c(=O)oc2c(C)c(OCc3ccccc3Cl)ccc12`, the inhibition is 17.1%.
With `COc1cccc(NC(=O)Nc2cccc(C(=O)O)c2)c1` the figure was 65.7% (active); with `Cc1cc(C)c(C#N)c(SCc2nnc(-c3ccccc3)o2)n1`, 0%.
With `O=C(CCCN1C(=O)/C(=C/c2ccccc2Cl)SC1=S)NNC(=O)c1ccc(Cl)cc1` the figure was 76.9% (active); with `O=C(Nc1ccccc1C(=O)O)c1cccc(NS(=O)(=O)c2ccc(Br)cc2)c1`, 55.5% (active).
Consider `O=C(c1ccc(Cn2c(=S)[nH]c3cc4c(cc3c2=O)OCO4)cc1)N1CCN(c2ncccn2)CC1`, for which the inhibition was 59.2% (active).
As to `Cc1ccccc1NC(=O)COC(=O)c1ccc(S(C)(=O)=O)c([N+](=O)[O-])c1`, the inhibition is 13%.
As for `CSC(=S)N/N=C/c1ccc(Br)cc1`, the inhibition is 3.9%.
For `O=C(COc1nsnc1N1CCOCC1)Nc1ccc(Br)cc1`, the inhibition was 4.1%.
As to `COc1cc([N+](=O)[O-])cc2sc(NC(=O)c3c(F)cccc3F)nc12`, the inhibition was 16.4%.
For the compound `COc1ccccc1NC(=O)CSc1nnc(Cc2cccn2C)n1-c1ccc(F)cc1`, the inhibition was -5.9%.
For the compound `CCC(C)(C)c1ccc(Oc2ccc(N)cc2)cc1`, the inhibition was 75.5% (active).
In the case of `Cc1ccccc1N1CCN(S(=O)(=O)c2nnc(NC(=O)c3ccc(F)cc3)s2)CC1` it was -27.1%; in that of `Cc1ccc(-n2ncc3c2CCCC3NC(=O)c2ocnc2C)cc1C` (stereo unspecified), 49.3%; in that of `Cc1cc(/C=N/Nc2nc(N)ncc2[N+](=O)[O-])c(C)n1-c1ccccc1F`, 26.6%.
In the case of `Cc1ccc(CC(=O)Nc2ccncc2)cc1` it was 38.6%; in that of `Nc1nonc1-n1nnc(C(=O)N/N=C/c2cc(Br)ccc2O)c1CNc1ccccc1`, 56.5% (active); in that of `CCCc1nc2c(=O)n(C)c(=O)nc-2n(C)n1`, 105% (active).
In the case of `Fc1ccc(F)c(CNc2ncnc3cc(Cl)ccc23)c1` it was 8.3%; in that of `C/C(=N\NC(=O)c1ccc(Br)cc1)C1C(=O)c2ccccc2C1=O`, -12.6%; in that of `Nc1ccc(S(=O)(=O)Nc2nccc(/C=C/c3ccc(Cl)cc3Cl)n2)cc1`, 4%.
With `Cc1ccc(-c2noc(CCCC(=O)NC3CCCCC3)n2)cc1`, the inhibition is 29.6%.
As to `O=C(N/N=C/c1ccc[nH]1)c1cc(-c2ccc(Cl)cc2)nc2ccccc12`, the inhibition was 3.4%.
On to `CC(=O)Nc1ccc2nc(NC(=O)c3ccc([N+](=O)[O-])s3)sc2c1`, for which the inhibition is 19.3%.
As for `Cc1cccc(Cc2cnc(N3C(=N)SC(C)C3=O)s2)c1` (stereo unspecified), the inhibition is 100% (active).
Regarding `O=c1c2cc(Cl)ccc2nc(-c2ccc(Cl)c(Cl)c2)n1O`, the inhibition is 74.1% (active).
With `Cc1ccccc1-c1nc(CSc2nc3c(c(=O)[nH]2)CCC3)c(C)o1`, the inhibition was 59.5% (active).
With `O=C(COc1ccc2c(-c3ccccc3)cc(=O)oc2c1)Nc1ccc(CCO)cc1`, the inhibition is 44.2%.
With `C#CC(C)(C)NC(=O)CSc1nc2c(c(=O)n(C)c(=O)n2C)n1CCCC` the figure was 24.1%; with `O=C1CCN(CCc2ccccc2)CCN1CCOc1ccccc1`, -6.2%; with `O=c1cc(C(F)(F)F)[nH]c2ccc(OC(F)(F)F)cc12`, 78.8% (active).
In the case of `Cc1cc(C)c(C)c(S(=O)(=O)N2CCN(c3ncnc4sc(C)c(C)c34)CC2)c1C`, the inhibition was 75.3% (active).
As to `COc1ccc(S(=O)(=O)n2ccc(C(C)Oc3ccc(-c4ccccc4)c(F)c3)n2)cc1` (stereo unspecified), the inhibition was 20.1%.
With `O=C(Nc1nnc(-c2ccc(F)cc2)o1)c1cc(Cl)sc1Cl` the figure was 96.6% (active).
On to `O=C(C(Cl)Cl)N1c2ccccc2OCC1c1ccccc1` (stereo unspecified), for which the inhibition was 37.8%.
Consider `Cc1ccc(C)c(OCc2cc(C(=O)NC3CCN(Cc4ccccc4)CC3)no2)c1`, for which the inhibition was 22.7%.
As to `COc1ccc(C2C(C(=O)N3CCOCC3)CCC(=O)N2c2ccc(OC)cc2)cc1` (stereo unspecified), the inhibition was 17.2%.
In the case of `COc1ccc(C(=O)c2c(C(F)(F)F)oc3c2C(=O)c2ccccc2C3=O)cc1` it was 100% (active); in that of `O=C1C(Cl)=C(Nc2ccc(O)cc2)C(=O)c2ccccc21`, 30.4%.
With `COc1ccc(-c2csc3ncnc(N4CCN(c5ccccc5[N+](=O)[O-])CC4)c23)cc1` the figure was -57.1%.
For the compound `COc1c(F)c(F)c(C(=O)Nc2cccc(Cl)c2N2CCOCC2)c(F)c1F`, the inhibition was 46.2%.
Regarding `CN1CCN(Cc2nc(Cc3cccc(F)c3)no2)CC1c1ccccc1` (stereo unspecified), the inhibition was 3.2%.
Regarding `N#C/C(=C(/O)COC(=O)COc1ccc(Cl)cc1)c1nc2ccccc2[nH]1`, the inhibition was 108% (active).
Consider `S=C(NCCc1ccccc1)Nc1cccc2cnccc12`, for which the inhibition is 69.1% (active).
Regarding `Nc1nn2c(-c3ccccc3)cc(=O)[nH]c2c1N=Nc1ccc(Br)cc1`, the inhibition is 78.7% (active).
In the case of `COc1ccc(NC(=O)Cn2nnc(-c3ccccc3NS(=O)(=O)c3ccc(OC)cc3)n2)cc1` it was 70.7% (active); in that of `COc1ccc(OC)c(/C=C2\S/C(=N/NC(=O)c3ccc4ccccc4c3)NC2=O)c1`, -2.1%.
Regarding `CCCCCCc1cc2cc(S(=O)(=O)c3ccc(Cl)cc3)c(=O)oc2cc1O`, the inhibition was 65.1% (active).
`Cc1ccc(C)c(N2CCN(C(=S)Nc3ccc4nc(N5CCOCC5)cc(C)c4c3)CC2)c1`: the inhibition was 45.9%.
Regarding `COc1cc(C)ccc1OCCCOc1ccccc1Cl`, the inhibition was 90.6% (active).
With `COc1ccc(-c2cc3nc(CCl)[nH]c(=O)c3s2)cc1` the figure was 25.2%; with `COc1ccc(C)cc1NC(=O)CN(C)S(=O)(=O)c1ccc2c(c1)c(=O)n(C)c(=O)n2C`, 19.7%.
